# SW480 rerep = induces DNA re-replication in SW480 colon adenocarcinoma cells; SW480 DNA re-replication, Hoechst DNA content imaging, 48 h; Potency, µM (titrated, usually from 46.1 µM), for the others: at the highest dose re-replication activation, most hits filed as activators; 1.8% of 340,000 active; also: % of control where 0% means no effect; nearly all actives have a fitted effect of over 55% in size
#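 Readout is total intensity of Hoechst-stained nuclei, excited at 405 nm and collected at 500-530 nm. Compound treatment lasted 48 hr at 37 C in 5% CO2 before staining.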
# KB-3-1 cytotox = kills parental KB-3-1 adenocarcinoma cells; Potency, µM (top dose mostly 46.1 µM), hits mostly cytotoxic; 1.4% of 400,000 active; AID 1347075; KB-3-1 viability, CellTiter-Glo ATP luminescence, 72 h; also: % is scaled to controls: 0 for no effect and ±100 for the full control effect; nearly all actives have a fitted effect of over 60% in size
#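 Here the drug-naive KB-3-1 line serves as comparator for MDR sub-line selectivity; cells received compound titrations, 72 h at 37 °C, then CellTiter-Glo readout.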
# MCF10A rerep = DNA re-replication induction in MCF 10a cells | MCF 10A DNA re-replication, Hoechst nuclear intensity, 48 h | Potency, µM (highest dose often 46.1 µM), for the others: at the top dose activity, positive = re-replication, most hits filed as activators | 2.9% of 350,000 active | AID 624296; also: % of control where 0% means no effect; nearly all actives have a fitted effect of over 50% in size
# HT1080 IDH1KD tx = toxicity to HT-1080 IDH1 knockdown cells (counter line); AID 686971; HT-1080 IDH1 knockdown viability, ATP luminescence, 48 h; 2% of 360,000 active; Potency, µM (top dose mostly 46.1 µM), inactives show at the highest dose activity, negative = toxicity, most hits filed as cytotoxic;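 also: 0% = DMSO wells and -100% = cell-free medium wells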
#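 In this qHTS, HT-1080 cells depleted of IDH1 are exposed for 48 h at 37 °C to compound titrations. Toxicity is scored from CellTiter-Glo luminescence, with DMSO as full viability and medium alone as none.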
# KB-V1 MDR tox = kills drug-selected multidrug resistant KB-V1 cells; KB-V1 MDR cells viability, CellTiter-Glo, 72 h; Potency, µM (highest dose often 46.1 µM), hits mostly cytotoxic; 3.4% of 400,000 active; AID 1347076; also: % is scaled to controls: 0 for no effect and ±100 for the full control effect; nearly all actives have a fitted effect of over 60% in size
#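 qHTS viability screen in drug-selected KB-V1 MDR cells: 72 h compound treatment at 37 degrees C, ATP luminescence end point.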
# HT1080-NT tox = kills 2HG-producing HT-1080-NT fibrosarcoma cells; Potency, µM (top dose mostly 46.1 µM), inactives show at the highest dose activity, negative = less viability, hits mostly cytotoxic; HT-1080-NT fibrosarcoma viability, CellTiter-Glo ATP luminescence, 48 h; 1.6% of 360,000 active;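 also: NT is the 2HG producing partner of a matched IDH1 knockdown line; 0% = DMSO-treated cells and -100% = media-only wells without cells; nearly all actives have a fitted effect of over 55% in size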
#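 Viability by CellTiter-Glo luminescence after 48 h compound exposure at 37C of HT-1080-NT cells (750/well, RPMI, 5% FBS). % activity scaled between DMSO wells and medium-only wells, then curve-fitted and categorized by curve class.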
# Active calls of the source: *; i = inactive; ? = inconclusive; · = no result shown; [ ] = dose if it differs, or a comment. A selection: hits, their analogues and other compounds. The true share with any hit is near 7.9%. Calls follow the shape of the dose curve; as a rule, active = well fitted curve in the direction sought with a large enough effect; inconclusive = small, poorly fitted or top-dose-only effect, or another doubt; inactive = no such curve, though single readings can be large; an effect the other way counts as inactive or inconclusive. Potency is read from the fitted curve at half-maximal effect.
SMILES,SW480 rerep,KB-3-1 cytotox,MCF10A rerep,HT1080 IDH1KD tx,KB-V1 MDR tox,HT1080-NT tox
CCOc1ccc(C(=O)Nc2ccc(-c3nc4ccccc4s3)c(C)c2)cc1OCC,·,i,·,·,i,·
CCCN1C(=O)/C(=C/c2ccc(C)o2)SC1=Nc1ccc(OC)cc1,1%[9.22 µM],i,16µM*,?,i,?
COc1ccccc1N1CCN(S(=O)(=O)c2c(C)nc3sc(C)c(C)n3c2=O)CC1,·,i,·,·,i,·
CCN(CC)C(=O)CSC(Nc1ccc(F)cc1)=C(C#N)C#N,1%,i,-1%,6%,i,-3%
COCCn1c(=NC(=O)c2ccc(S(=O)(=O)N3CCCc4ccccc43)cc2)sc2cc(S(C)(=O)=O)ccc21,?,i,?,13%,1.8µM*,5%
COc1nc(Oc2ccc(=O)n(-c3ccccc3)n2)nc(N(C)C)n1,·,i,·,·,i,·
FC(F)Oc1ccc(C2=Nn3c(nnc3-c3ccccc3Cl)SC2)cc1OCC1CC1,-2%,i,1%,·,i,·
O=C(Nc1nc(-c2ccccn2)cs1)c1ccc(Br)s1,2.1µM*,i,26µM*,1.4µM*,1.3µM*,2µM*
CCCCCCCCSc1nnc(CSc2nc3nc(C)cc(C)n3n2)o1,-5%,?,?,12%,2.6µM*,-5%
COc1ccc(C2c3[nH]c4ccc(OC)cc4c3CCN2C(=O)Nc2ccccc2)cc1 (configuration not stated),·,10µM*,·,·,?,·
CCCC1=Nc2cc(C(=O)NCCc3ccccc3)ccc2Sc2ccc(C)cc21,·,7.3µM*,·,·,?,·
Cc1c(Cl)cccc1-c1ccc(/C=N/n2cnnc2)o1,?,?,6%,-4%,2.9µM*,-2%
O=C(C[n+]1cc(-c2ccc(F)cc2)n2c1CCC2)Nc1nc(-c2ccc(F)cc2)cs1,-8%,?,?,6%,i,4%
Cc1ccc(Cc2nnc3n(-c4ccccc4)nc(C(=O)c4ccccc4)n3c2=O)cc1,18µM*,?,16µM*,-28%,8.2µM*,-1%
CC(=O)c1ccc2c(c1)N(CCCN1CCN(CCO)CC1)c1ccccc1S2,?,·,20%,·,·,·
O=c1c(Cl)c(NCc2ccco2)cnn1C12CC3CC(CC(C3)C1)C2,-6%,i,?,1%,i,4%
Cc1ccc(N(C)S(=O)(=O)c2cc(-c3cnc(C4CC4)o3)ccc2C)cc1,28%,?,23µM*,-4%,i,3%
COc1ccc(CNC(=O)c2c(C)oc3c2C(=O)c2ccccc2C3=O)cc1,21µM*,?,4.6µM*,-10%,i,?
CC(C)c1ccc(OCc2cc(=O)n3c4c(sc3n2)CCCC4)cc1,·,i,·,·,i,·
CC1(C)c2[nH]c3ccccc3c2C[C@H]2C(=O)N(Cc3cccc(F)c3)C(=O)N21,?,?,?,·,i,·
CC1CC(C)C(=NNC(N)=O)C(C(O)CC2CCC(=O)NC2=O)C1 (configuration not stated),-1%,12µM*,?,?,?,-3%
COc1ccc(CCNC(=O)c2ccc3c(c2)CCN3S(C)(=O)=O)cc1OC,·,i,·,·,i,·
COc1cc(-c2cc(NC(C)=O)c3ncc(-c4cc(OC)c(OC)c(OC)c4)n3c2)cc(OC)c1OC,·,?,·,13µM*,?,23µM*
O=C(c1ccc(-c2ccccc2)cc1)N1CCN(c2ccc3c(c2)C2CC3CCN2C(=O)OCc2ccccc2)CC1 (configuration not stated),·,i,·,-6%,i,2%
CC(=O)N1c2ccccc2CC1C(=O)NCc1cccc(Cl)c1 (configuration not stated),·,i,·,·,i,·
SMILES,SW480 rerep,KB-3-1 cytotox,MCF10A rerep,HT1080 IDH1KD tx,KB-V1 MDR tox,HT1080-NT tox
Cc1ccc(OCc2ccc(-c3nc(C#N)c(NCc4ccccc4Cl)o3)o2)cc1,·,i,·,·,i,·
COc1ccc(C(=O)Nn2c(SCC(=O)c3ccc(Cl)cc3)nc3ccccc3c2=O)cc1,-4%,i,18%,?,5.8µM*,?
O=C(Cc1cccs1)NCCSc1c(-c2ccc(Cl)cc2)[nH]c2ccccc12,?,?,21µM*,?,i,?
CCCCCCCCNC(=O)/C(C#N)=C/c1ccc(SC)cc1,2.1µM*,i,-14%,0%,21µM*,-2%
C[C@H](NC(=O)c1ccco1)C(=O)Nc1nnc(SCc2ccccc2)s1,-4%,i,?,7%,i,5%
COc1ccc(C2=Nn3c(nnc3-c3ccccc3Cl)SC2)cc1OC1CCCC1,21µM*,?,16µM*,·,i,·
OC1CC2CCC(C1)N2CCCN1c2ccccc2Sc2ccc(Cl)cc21 (configuration not stated),?,?,?,4.6µM*,?,?
O=C(COC(=O)/C=C/c1ccccc1)Nc1cc(C(F)(F)F)ccc1N1CCOCC1,5%,i,-8%,-12%,i,-19%
Cc1ccc(-c2c(C#N)c(N)nc3c2CCCCC3)o1,-8%,?,?,2%,i,2%
CC(C)c1noc(-c2ccccc2OCC(=O)Nc2cccc([N+](=O)[O-])c2)n1,·,i,·,·,i,·
Cc1ccc(C(=O)CN2/C(=C(\O)c3ccccc3)C(=O)c3ccccc3S2(=O)=O)c(C)c1,?,?,?,?,2.3µM*,?
CCN(CC)CCNC(=O)c1cn(CC)c2cc(N3CCN(C(=O)c4ccco4)CC3)c(F)cc2c1=O,0%,i,1%,6%,i,9%
COc1ccc(C(=O)N(Cc2ccccc2)Cc2cc3cc4c(cc3[nH]c2=O)OCCO4)cc1,?,8.9µM*,?,-23%,11µM*,?
COc1ccc(-c2nnc(-c3cc4ccccc4oc3=O)o2)cc1,2%,i,-1%,4%,i,4%
CCCCc1c(-c2ccccc2Br)ncn1CCc1ccccc1OC,·,?,·,?,15µM*,?
CCCCNC(=O)c1cc(-c2ccc(OC)cc2)nc2n[nH]c(-c3cccc([N+](=O)[O-])c3)c12,·,i,·,·,i,·

# Screening data (PubChem BioAssay)
